# Screens (PubChem BioAssay)
# Most compounds without a hit are left out; they make up all but 2.4% or so of the library.
# D2 ag-1: human D2 receptor agonism in beta-arrestin assay | DiscoveRx PathHunter D2 beta-arrestin, luminescence, 90 min; 100% = 57 uM dopamine signal | activation, % (no concentration beside the values) | P14416 | 360,000 tested, 0.084% active; in the data active means activation above about 40%
# Target sequence (P14416 whole entry, looked up): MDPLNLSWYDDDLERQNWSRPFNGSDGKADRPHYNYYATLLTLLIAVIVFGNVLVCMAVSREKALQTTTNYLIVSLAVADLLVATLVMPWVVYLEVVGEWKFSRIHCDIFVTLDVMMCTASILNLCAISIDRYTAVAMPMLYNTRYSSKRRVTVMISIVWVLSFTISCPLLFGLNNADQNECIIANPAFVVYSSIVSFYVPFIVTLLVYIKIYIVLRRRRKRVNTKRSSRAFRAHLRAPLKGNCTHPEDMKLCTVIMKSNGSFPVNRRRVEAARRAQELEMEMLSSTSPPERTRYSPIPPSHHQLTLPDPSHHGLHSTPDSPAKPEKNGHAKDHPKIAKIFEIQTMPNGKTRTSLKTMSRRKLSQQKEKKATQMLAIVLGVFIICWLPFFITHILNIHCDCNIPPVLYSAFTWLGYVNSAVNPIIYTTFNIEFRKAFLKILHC
#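 DiscoveRx PathHunter D2 beta-arrestin cells (2,100/well) attached overnight, then compound-stimulated 90 min at 37 C in HBSS/10 mM HEPES/0.1% Tween-20 buffer; beta-galactosidase complementation read by luminescence after 1 h at ambient temperature. Dopamine 57 uM final (EC100) as control.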
# D2 ag-2: activates the human D2 dopamine receptor; P14416; HEK293 T-REx D2 cells, calcium flux agonist mode; activation, % at 2 µM; 340,000 tested, 0.53% active;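 active means activation over 3 SD above normal in the single-dose calcium agonist read, cut at about 30% in these data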; further: 0% is about no effect
#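 In this primary screen, compounds producing a positive calcium signal within 180 s of addition to tetracycline-induced, force-coupled HEK293 Trex D2 cells are flagged; cells are dye-loaded with a no-wash calcium kit beforehand.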
# D2 antag: D2 dopamine receptor (human) antagonism; HEK293 TREx D2 cells, calcium flux, dopamine EC80; inhibition, % at 10 µM; 340,000 tested, 2% active; AID 485344; in the data active means inhibition above about 30%; inactive means below that, where a call was filed; further: 0% is about no effect
#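 Dopamine at EC80 is the agonist stimulus; test compounds precede it by 180 s. Calcium flux read kinetically in a force-coupled, inducible HEK293 T-REx D2 cell line.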
# D2 PAM-1: positive allosteric modulators of human D2 dopamine receptor | P14416 | DiscoveRx D2 beta-arrestin cells, luminescence, 90 min; 100% = 57 uM dopamine signal | potentiation, % (test concentration not listed) | 360,000 tested, 0.23% active | AID 624464; in the data active means potentiation above about 50%
#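 PathHunter D2 cells, attached overnight at 37 deg C, received compound in DMSO plus dopamine at EC20 (50 nM final) for 90 min at 37 deg C. Beta-arrestin recruitment was read as luminescence after 1 h with detection reagent at ambient temperature.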
# D2 PAM-2: D2 dopamine receptor (human) potentiation; 340,000 tested, 0.34% active; AID 485347; P14416; potentiation, % at 10 µM; HEK293 T-REx D2, calcium flux, EC20 dopamine potentiation;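 active means potentiation over 3 SD above the plate norm, cut at about 30% in these data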; further: 0% is about no effect
#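 Potentiation of an EC20 dopamine calcium response is measured in a force-coupled, tetracycline-inducible Hek293 Trex D2 line. Compound-only kinetic reads over 180 s flag agonists before dopamine addition.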
# An asterisk follows results filed as active; · = no result given.
SMILES,D2 ag-1,D2 ag-2,D2 antag,D2 PAM-1,D2 PAM-2
CCOc1ccc2noc3c2c1C(=O)c1ccccc1-3,2.0,·,·,4.9,·
Cc1nc2ccn(Cc3cccnc3)c(=O)c2cc1C(=O)N1CCN(c2ccccc2)CC1,·,0.6,·,·,·
Cc1nn(Cc2ccc([N+](=O)[O-])cc2)c(=O)n1-c1c(F)cccc1F,1.4,0.3,36.9*,-7.5,-1.4
Cc1cccc(Cn2c(C(C)(C)C)cc3cccnc32)c1,-5.0,-0.2,44.8*,-35.5,-4.6
O=C(c1ccc(Cl)cc1)c1coc2ccc(O)cc12,-3.3,0.4,34.7*,-3.4,0.2
CCCCCCN(C(=O)CCCCCN1C(=O)NC(c2ccc(-c3ccccc3)cc2)C(C(=O)OCc2ccccc2)=C1C)C(C(=O)NCCCC)c1ccccn1 (configuration not stated),·,1.2,31.0*,·,-10.0
CCN(CCCNC(=O)c1cc2c(=O)[nH]c3ccc(C)cc3c2s1)c1ccc(C)cc1,·,0.6,·,·,-0.1
CCOc1ccc(CNc2ccc(N3CCCC3)cc2)cc1,2.4,-0.4,-27.7,2.7,1.7
CNC(=S)N1CCC(NC(=O)C23CC4CC(CC(C4)C2)C3)CC1,4.5,0.3,6.3,-3.2,-3.7
Cc1cc(C)c(-c2cc(C(F)(F)F)no2)c(=O)[nH]1,2.5,2.3,32.3*,1.1,-10.4
CCOc1c(Cl)cc(C(=O)N(Cc2ccc(N(C)C)cc2)Cc2ccco2)cc1Cl,·,0.6,·,·,14.4
COc1ccccc1N1CCN(Cc2ccco2)CC1,0.7,4.1,-10.7,-5.6,-16.1
Cn1c(N)c(C(=O)Nc2ccccc2)c(=O)[nH]c1=O,0.5,·,·,-6.2,·
Cc1ccc(C)c(NC(=S)/C(=C(\[O-])c2ccc(OC(F)F)cc2)[n+]2ccccc2)c1,-4.1,0.6,30.5*,-3.6,10.7
O=C(c1ccc(NS(=O)(=O)c2ccc(F)cc2)cc1)N1CCC1,-7.7,-0.5,41.8*,-25.4,8.5
CCC(=O)N1CCCc2cc(S(=O)(=O)N3CCC(C(=O)Nc4ccc(F)c(F)c4)CC3)ccc21,·,0.7,·,·,-10.5
COc1ccccc1N1CCN(CC(O)COc2ccc(C)cc2C)CC1 (configuration not stated),-0.6,29.0,75.9*,-25.3,-30.1
COc1cccc(NC(=O)C2CCCN2C(=O)Nc2cccc(F)c2)c1 (configuration not stated),-1.6,0.5,1.5,2.9,-1.8
CC1(C)S[C@@H]2[C@H](NC(=O)[C@H](N)c3ccccc3)C(=O)N2[C@H]1C(=O)O,-5.6,1.0,-20.1,0.8,3.5
CC1CCN(CCCNC(=O)c2n[nH]c(=O)c3ccccc23)CC1,-1.4,0.2,41.1*,-37.2,-12.6
O=C(CCNS(=O)(=O)c1ccc(Br)cc1)NCc1cccs1,-1.8,-1.6,-2.4,-0.3,10.6
Cc1cccc(NC(=S)NC2CC3CCC(C2)N3Cc2ccco2)c1 (configuration not stated),-0.1,0.3,38.8*,-27.7,-19.6
O=C(O)c1ccnc(Cl)c1,1.2,-1.5,31.5*,-7.8,2.0
COc1ccccc1N(C)S(=O)(=O)c1ccc(Cl)c(C(=O)NC2=NCCS2)c1,0.7,-8.5,-1.8,-3.5,-7.5
C/C=C\C=C/C(=O)Nc1cccc(C2=NOC3(C2)C[C@@H](C(N)=O)N(C(=O)C2(C)CC2)C3)c1 (some centres not stated),-1.1,-0.1,-0.7,-5.2,3.6
SMILES,D2 ag-1,D2 ag-2,D2 antag,D2 PAM-1,D2 PAM-2
CN(C)S(=O)(=O)N1CCc2ccc(NC(=O)C3CCCO3)cc2C1 (configuration not stated),-0.8,0.8,31.3*,-5.4,0.1
CCC(C)c1ccc(NC(=S)NC2CCN(Cc3ccccc3)CC2)cc1 (configuration not stated),-3.0,·,·,-34.5,-23.5
COc1ccc(Nc2nc(Cl)nc(Nc3ccc(OC)cc3OC)n2)c(OC)c1,6.3,0.2,51.3*,-3.5,-6.1
Fc1ccc(Nc2c3c(nc4nncn24)CCC3)cc1,·,1.9,·,·,-4.7
CCN(CC)C(=O)CSc1nc(-c2ccc(C)cc2)nc2c1Cc1c(CO)cnc(C)c1O2,·,0.8,·,·,0.7
CC(=O)Nc1ccc(S(=O)(=O)c2ccc([N+](=O)[O-])cc2)cc1,52.7*,0.2,-1.9,-2.9,-0.6
O=C(O)c1ccc(Nc2ncnc3ccccc23)cc1,-0.8,2.6,31.7*,-7.3,2.1
CCc1ccc(N2CCN(CCNC(=O)Nc3ccccc3)CC2)cc1,7.6,·,73.5*,10.2,·
CCOc1ccc(C2NC(=O)c3c(COC)cc(C)nc3N2Cc2ccccc2)cc1OC (configuration not stated),·,11.8,·,·,12.0
Cc1cccc(-n2c(-c3ccco3)nc3nc4ccccc4nc32)c1,·,-1.0,69.6*,·,-3.1
COc1cc(-c2nc3ccccn3c2/N=C/c2cc(OC)c(OC)c(OC)c2)ccc1O,5.7,·,·,51.6*,·
Cc1cccc(N2CCN(C(=O)c3cc4ccc5cccnc5c4[nH]3)CC2C)c1 (configuration not stated),·,0.0,·,·,4.6
Clc1ccc(Cl)c(OCCN2CCCC2)c1,4.4,0.8,46.7*,-5.4,-14.0
CCOC(=O)C1CCC(CN(Cc2ccc(OC)cc2)S(=O)(=O)c2ccc(F)c(C(=O)Nc3c(C)cccc3C)c2)CC1 (configuration not stated),·,0.1,·,·,11.9
O=C(NC1CCCC1)c1cccc2c1C(=O)c1ccc(N3CCCCC3)cc1S2(=O)=O,-7.1,4.3,19.6,-4.2,36.6*
CCOC(=O)N1CCN(C2OC(=O)c3ccccc32)CC1 (configuration not stated),-0.4,1.4,-2.9,-13.1,14.2
COC(=O)CN1C(=O)COc2ccc(Cl)cc21,-3.2,0.0,-9.2,-3.6,7.5
Cc1ccc(NC(=O)N2CCC(C(=O)NCc3ccccc3)CC2)cc1,-1.9,0.2,39.2*,-11.7,-7.5
COc1cccc(N2CCN(CC(=O)Nc3nnc(-c4ccccc4)s3)CC2)c1,-0.5,-0.4,-12.3,0.0,3.1
Cc1ccc(-c2onc3ccc(C=O)cc23)cc1,9.6,-1.4,2.5,59.1*,0.3
O=C(COc1ccccc1)N/N=C/c1sc(=O)n(Cc2cccc(C(=O)O)c2)c1Cl,3.3,0.2,44.4*,-3.7,-4.5
